Data taken from PubChem BioAssay.
Activity calls are given as the source filed them.

Assays:
[1] = anti-His antibody binders, primary screen, artefact control for SMM control protein annotation, biochemical, small-molecule microarray, 635 nm fluorescence (AID 1128); conditions: anti-His Alexa647 antibody binding, higher = more signal;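 also: score merges feature fluorescence with signal-to-noise for each printed compound spot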
[2] = tested on: Human papillomavirus type 1a E7 protein (residues 1-88); assay: HPV1a E7 small-molecule binders, primary screen, biochemical, small-molecule microarray, residues 1-88, 635 nm (AID 1129); conditions: small-molecule microarray binding, fluorescence 635 nm; higher = more signal
[3] = target: Focal adhesion kinase 1 (Homo sapiens) (UniProt Q05397); assay: small-molecule microarray binders of FAK, primary screen, biochemical, 635/667 nm fluorescence, BSA, DTT (AID 1130); conditions: PTK2 binding, 635 nm fluorescence, higher = more signal;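 also: composite of spot emission at 667 nm and signal to noise over triplicate slides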
[4] = tested on: Fibrinogen (Alexa647-labelled); assay: fibrinogen binders on compound microarrays, profiling panel, artefact control for SMM control-protein annotation, biochemical, small-molecule microarray, 635/667 nm fluorescence (AID 1131); conditions: fibrinogen-A647 binding fluorescence, higher = more signal;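 also: z-score merges 667 nm fluorescence with per-spot signal-to-noise over triplicate slides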
[5] = target: Follistatin (Homo sapiens) (UniProt P19883); assay: follistatin binders on small-molecule microarrays, primary screen, biochemical, small-molecule microarray, 635/667 nm fluorescence (AID 1132); conditions: FST binding, 635 nm fluorescence, higher = more signal
[6] = target: Fibroblast growth factor 2 (Homo sapiens) (UniProt P09038); assay: FGF2 binders on small-molecule microarrays, primary screen, biochemical, small-molecule microarray, 635/667 nm fluorescence (AID 1133); conditions: small-molecule microarray binding, FGF2, fluorescence 635/667; higher = more signal
[7] = mitochondrial membrane potential change in A549 cells, profiling panel, cell-based, JC-1 fluorescence, basal, 24 h, 100 nL (AID 1138); conditions: higher = more signal;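 also: A549 lung adenocarcinoma cells under basal conditions with no added stimulus; test concentration not given here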
[8] = tested on: Lefty1; assay: Lefty1 binders on small-molecule microarrays, primary screen, biochemical, small-molecule microarray, 635/667 nm fluorescence (AID 1139); conditions: small-molecule microarray binding, fluorescence 635/667; higher = more signal
[9] = tested on: wheat germ agglutinin (Triticum aestivum), Alexa647-labelled; assay: wheat germ agglutinin binders on compound microarrays, profiling panel, artefact control for SMM control-protein annotation, biochemical, small-molecule microarray, 635/667 nm fluorescence (AID 1140); conditions: WGA-A647 binding, 635 nm fluorescence, higher = more signal;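 also: score merges 667 nm feature emission with signal to noise over triplicate slides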
[10] = target: Luciferin 4-monooxygenase (Photinus pyralis) (UniProt P08659); assay: firefly luciferase enzyme inhibitors, primary screen, biochemical, luminescence, purified enzyme, 2006 set (AID 1141); conditions: SteadyGlo luminescence, 30 min, higher = more signal, called active from +8 up or from −8 down;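 also: cell-free assay with purified firefly luciferase at 100 ng per well in PBS; test concentration not given here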
Luciferin 4-monooxygenase (Photinus pyralis), sequence (P08659 whole entry, looked up): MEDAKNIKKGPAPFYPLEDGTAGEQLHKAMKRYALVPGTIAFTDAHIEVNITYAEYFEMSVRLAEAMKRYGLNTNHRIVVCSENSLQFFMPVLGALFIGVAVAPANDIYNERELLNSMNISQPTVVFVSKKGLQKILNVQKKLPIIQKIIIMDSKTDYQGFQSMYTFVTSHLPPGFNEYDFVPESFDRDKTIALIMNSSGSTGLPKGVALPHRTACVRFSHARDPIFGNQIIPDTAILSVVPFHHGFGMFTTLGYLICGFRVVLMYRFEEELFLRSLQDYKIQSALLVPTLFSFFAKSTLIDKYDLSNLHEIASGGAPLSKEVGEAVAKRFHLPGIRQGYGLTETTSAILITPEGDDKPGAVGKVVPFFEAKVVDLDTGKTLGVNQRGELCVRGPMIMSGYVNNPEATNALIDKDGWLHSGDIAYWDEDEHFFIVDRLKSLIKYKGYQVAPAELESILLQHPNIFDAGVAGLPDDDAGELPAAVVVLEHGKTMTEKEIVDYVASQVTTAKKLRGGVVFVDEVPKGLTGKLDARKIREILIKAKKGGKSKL

Follistatin (Homo sapiens), sequence (P19883 whole entry, looked up): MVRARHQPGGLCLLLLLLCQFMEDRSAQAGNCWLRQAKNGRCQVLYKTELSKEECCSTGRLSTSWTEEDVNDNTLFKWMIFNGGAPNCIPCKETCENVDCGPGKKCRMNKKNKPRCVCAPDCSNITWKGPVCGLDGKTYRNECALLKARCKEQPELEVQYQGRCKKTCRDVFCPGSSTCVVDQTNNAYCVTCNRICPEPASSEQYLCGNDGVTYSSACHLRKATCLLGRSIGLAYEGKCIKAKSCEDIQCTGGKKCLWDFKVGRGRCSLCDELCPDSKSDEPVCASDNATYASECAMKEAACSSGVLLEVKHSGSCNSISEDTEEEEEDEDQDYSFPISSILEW
Focal adhesion kinase 1 (Homo sapiens), sequence (Q05397 whole entry, looked up): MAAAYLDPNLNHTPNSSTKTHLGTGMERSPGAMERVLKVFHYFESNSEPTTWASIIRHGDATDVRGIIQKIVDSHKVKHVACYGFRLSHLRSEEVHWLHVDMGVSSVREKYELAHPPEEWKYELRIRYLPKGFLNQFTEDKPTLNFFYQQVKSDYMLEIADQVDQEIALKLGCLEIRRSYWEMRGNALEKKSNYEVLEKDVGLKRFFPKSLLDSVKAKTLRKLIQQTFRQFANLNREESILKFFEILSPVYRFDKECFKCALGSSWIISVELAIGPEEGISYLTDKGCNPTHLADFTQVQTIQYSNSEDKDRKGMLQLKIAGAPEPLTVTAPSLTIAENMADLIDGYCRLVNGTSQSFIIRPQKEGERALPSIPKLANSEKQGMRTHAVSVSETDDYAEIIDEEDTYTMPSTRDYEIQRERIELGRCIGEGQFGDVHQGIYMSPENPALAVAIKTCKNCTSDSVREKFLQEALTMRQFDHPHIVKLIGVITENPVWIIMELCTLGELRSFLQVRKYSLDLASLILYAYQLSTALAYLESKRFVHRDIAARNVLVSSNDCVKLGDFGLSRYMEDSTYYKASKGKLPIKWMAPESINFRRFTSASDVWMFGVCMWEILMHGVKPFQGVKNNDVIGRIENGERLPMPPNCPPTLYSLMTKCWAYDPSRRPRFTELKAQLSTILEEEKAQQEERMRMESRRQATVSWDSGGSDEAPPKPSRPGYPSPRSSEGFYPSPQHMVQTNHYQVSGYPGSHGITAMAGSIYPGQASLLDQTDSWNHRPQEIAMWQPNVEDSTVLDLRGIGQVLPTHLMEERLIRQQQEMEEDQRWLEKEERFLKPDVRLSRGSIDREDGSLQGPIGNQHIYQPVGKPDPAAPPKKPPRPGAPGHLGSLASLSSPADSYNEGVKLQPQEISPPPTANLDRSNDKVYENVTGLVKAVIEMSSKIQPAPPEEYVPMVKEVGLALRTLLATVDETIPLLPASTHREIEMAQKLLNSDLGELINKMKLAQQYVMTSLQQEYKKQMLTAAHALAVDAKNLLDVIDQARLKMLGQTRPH
Fibroblast growth factor 2 (Homo sapiens), sequence (P09038 whole entry, looked up): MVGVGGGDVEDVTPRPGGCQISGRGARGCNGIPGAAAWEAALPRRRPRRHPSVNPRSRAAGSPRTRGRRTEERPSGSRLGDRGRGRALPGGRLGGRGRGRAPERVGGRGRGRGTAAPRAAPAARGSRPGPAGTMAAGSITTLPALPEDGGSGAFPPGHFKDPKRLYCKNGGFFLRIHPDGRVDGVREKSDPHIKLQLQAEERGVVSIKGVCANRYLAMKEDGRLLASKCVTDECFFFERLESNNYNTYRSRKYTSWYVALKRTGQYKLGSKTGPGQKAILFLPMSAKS

COc1ccc([Si](C)(C)[C@H]2[C@H](CCO)O[C@@]3(C(=O)N(Cc4ccccc4)c4ccc(N5C(=O)COc6ccccc65)cc43)[C@@H]2C)cc1
composite z-score [1]: -0.12
composite z-score [2]: -0.127
composite z-score [3]: -0.0125
composite z-score [4]: 0.26
composite z-score [5]: -0.242
composite z-score [6]: -0.116
z-score [7]: 0.771
composite z-score [8]: -0.0702
composite z-score [9]: 1.1
z-score [10]: -0.369 (inactive)

Cc1ccc(F)cc1S(=O)(=O)N[C@@H]1CCN(Cc2ccc(C(F)(F)F)cc2)C1
composite z-score [1]: -0.175
composite z-score [2]: -0.704
composite z-score [3]: -0.0343
composite z-score [4]: -0.292
composite z-score [5]: 0.277
composite z-score [6]: -0.456
z-score [7]: 0.197
composite z-score [8]: 0.22
composite z-score [9]: -0.655
z-score [10]: -0.0404 (inactive)

COC(=O)C(CC#Cc1ccc2c(c1)[C@]1(C(=O)N2)[C@H](C(=O)N2CCCCCCC2)[C@H]2C(=O)O[C@H](c3ccccc3)[C@H](c3ccccc3)N2[C@@H]1c1ccccc1OCCO)C(=O)OC
composite z-score [1]: 3
composite z-score [2]: 1.35
composite z-score [3]: 4.24
composite z-score [4]: 0.654
composite z-score [5]: 1.56
composite z-score [6]: 0.197
z-score [7]: -1.08
composite z-score [8]: 1.89
composite z-score [9]: 1.73
z-score [10]: -0.525 (inactive)

C[C@H]1C2[C@H](Cc3ccccc3)NC(=O)[C@]23C(=O)N[C@H](Cc2ccccc2)C(=O)N[C@H](Cc2ccccc2)C(=O)NC/C=C/CCC/C=C/C3[C@@H]2O[C@]12C (stereo not given in full)
composite z-score [1]: 0.896
composite z-score [2]: 1.18
composite z-score [3]: 0.0256
composite z-score [4]: 0.304
composite z-score [5]: 1.08
composite z-score [6]: 0.519
z-score [7]: -0.256
composite z-score [8]: 1.56
composite z-score [9]: 0.756
z-score [10]: -3.27 (inactive)

NC(=O)[C@@]1(CCS(=O)(=O)c2ccccc2)N=C(c2ccc(OCCCO)cc2)O[C@H]1c1ccccc1
composite z-score [1]: 2.14
composite z-score [2]: 1.27
composite z-score [3]: 0.533
composite z-score [4]: 1.02
composite z-score [5]: 0.78
composite z-score [6]: -0.507
z-score [7]: -0.309
composite z-score [8]: -0.0434
composite z-score [9]: 1.17
z-score [10]: 0.155 (inactive)

[N-]=[N+]=NCc1ccccc1C[C@@]1(C(=O)NCc2ccccc2)N=C(c2ccc(OCCCO)cc2)O[C@@H]1c1ccccc1CN=[N+]=[N-]
composite z-score [1]: 1.44
composite z-score [2]: 1.17
composite z-score [3]: 0.96
composite z-score [4]: 0.915
composite z-score [5]: 0.557
composite z-score [6]: 0.0516
z-score [7]: 0.573
composite z-score [8]: -0.621
composite z-score [9]: 1.03
z-score [10]: 0.0675 (inactive)

O=c1cccc(-c2ccc3ccccc3c2)o1
composite z-score [1]: -0.829
composite z-score [2]: -0.788
composite z-score [3]: -0.179
composite z-score [4]: -0.656
composite z-score [5]: 0.305
composite z-score [6]: -0.276
z-score [7]: 1.14
composite z-score [8]: -0.123
composite z-score [9]: -0.276
z-score [10]: -2.88 (inactive)

COCCCNC(=O)[C@@]1(C)c2ccccc2C(=O)N(Cc2ccccc2)[C@H]1c1ccc(CO)cc1
composite z-score [1]: 0.909
composite z-score [2]: 0.0047
composite z-score [3]: 0.101
composite z-score [4]: -0.678
composite z-score [5]: 0.0033
composite z-score [6]: -0.992
z-score [7]: -0.939
composite z-score [8]: -0.635
composite z-score [9]: -0.505
z-score [10]: -0.0137 (inactive)

C=C(CCCC)C(=O)CC[C@@H](OC(=O)c1ccccc1-c1ccccc1C(=O)O)c1ccc(CO)o1
composite z-score [1]: 0.39
composite z-score [2]: 1.1
composite z-score [3]: -0.248
composite z-score [4]: 0.294
composite z-score [5]: 1.3
composite z-score [6]: 1.31
z-score [7]: 0.31
composite z-score [8]: 1.38
composite z-score [9]: 0.445
z-score [10]: -3.84 (inactive)

CCN(CC)c1ccc(N2CC=CC34O[C@@H]5/C=C\CCCOC(=O)C5[C@H]3C(=O)N(CCCO)[C@@H]4C2=O)cc1 (stereo not given in full)
composite z-score [1]: 1.54
composite z-score [2]: -0.231
composite z-score [3]: -0.426
composite z-score [4]: -0.928
composite z-score [5]: -1.05
composite z-score [6]: -0.942
z-score [7]: 0.614
composite z-score [8]: -0.5
composite z-score [9]: -0.137
z-score [10]: -0.826 (inactive)

CC(C)C[C@@H]1NC(=O)[C@@H]2C[C@H](C(=O)NCCCCN(C)C)[C@H](c3ccc(O)cc3)N2C1=O
composite z-score [1]: 2.74
composite z-score [2]: -0.494
composite z-score [3]: -0.462
composite z-score [4]: -0.838
composite z-score [5]: -0.21
composite z-score [6]: -0.0947
z-score [7]: -0.273
composite z-score [8]: -0.477
composite z-score [9]: -0.153
z-score [10]: 0.36 (inactive)

COCCOC(=O)N1C(=O)[C@@]2(c3cc(C#CCCO)ccc31)[C@H](C(=O)NC[C@H](O)c1ccccc1)[C@H]1C(=O)O[C@H](c3ccccc3)[C@H](c3ccccc3)N1[C@@H]2c1ccc(OCCO)cc1
composite z-score [1]: 0.714
composite z-score [2]: 1.18
composite z-score [3]: 1
composite z-score [4]: 0.951
composite z-score [5]: 1.28
composite z-score [6]: 1.24
z-score [7]: -1.27
composite z-score [8]: 1.42
composite z-score [9]: 0.246
z-score [10]: -1.09 (inactive)

COC(=O)[C@@]1(Cc2ccc(F)cc2)[C@H]2c3cc(C(=O)N(C)C)n(CCc4c[nH]c5ccc(OC)cc45)c3C[C@H]2CN1C(=O)c1ccccc1
composite z-score [1]: -0.0359
composite z-score [2]: 1.25
composite z-score [3]: 0.827
composite z-score [4]: 1.04
composite z-score [5]: -0.49
composite z-score [6]: -1.09
z-score [7]: -1.79
composite z-score [8]: -1.41
composite z-score [9]: 1.37
z-score [10]: 0.158 (inactive)

COc1ccc([Si](C)(C)[C@@H]2[C@@H](CCO)O[C@]3(C(=O)N(Cc4ccccc4)c4ccc(N(C=O)c5ccccc5)cc43)[C@H]2C)cc1
composite z-score [1]: 1.24
composite z-score [2]: 0.0244
composite z-score [3]: -0.205
composite z-score [4]: 0.181
composite z-score [5]: 1.08
composite z-score [6]: 0.614
z-score [7]: -0.276
composite z-score [8]: 0.497
composite z-score [9]: 0.467
z-score [10]: -0.301 (inactive)

COCCOC(=O)N1C(=O)[C@@]2(c3ccccc31)[C@H](c1ccc(O)cc1)N1[C@H](c3ccccc3)[C@H](c3ccccc3)OC(=O)[C@H]1[C@@H]2C(N)=O
composite z-score [1]: -0.445
composite z-score [2]: -0.218
composite z-score [3]: -0.046
composite z-score [4]: -1.35
composite z-score [5]: -0.601
composite z-score [6]: -0.239
z-score [7]: 0.181
composite z-score [8]: -0.0341
composite z-score [9]: -0.0601
z-score [10]: -0.144 (inactive)

CCCC[C@H]1C[C@@H]1[C@@H]1N(P(=O)(c2ccccc2)c2ccccc2)[C@](CO)(c2ccccc2)CC12CC2
composite z-score [1]: 0.108
composite z-score [2]: 1.12
composite z-score [3]: 0.737
composite z-score [4]: 0.936
composite z-score [5]: 0.156
composite z-score [6]: -1.11
z-score [7]: -1.75
composite z-score [8]: -0.519
composite z-score [9]: 0.434
z-score [10]: 2.75 (inactive)

COC(=O)[C@@]1(Cc2ccc(OC)cc2)[C@H]2c3cc(C(=O)N4CCCC4)n(C[C@H](O)CO)c3C[C@H]2CN1C(=O)c1ccccc1
composite z-score [1]: 0.39
composite z-score [2]: 0.339
composite z-score [3]: 0.493
composite z-score [4]: 0.276
composite z-score [5]: -0.319
composite z-score [6]: -0.411
z-score [7]: 0.605
composite z-score [8]: -0.752
composite z-score [9]: 1.02
z-score [10]: 1.84 (inactive)

C=CCOC(=O)[C@@H]1[C@H]2C(=O)O[C@H](c3ccccc3)[C@H](c3ccccc3)N2[C@H](c2ccc(OCCOC(=O)[C@H]3C[C@H]4C(=O)N[C@@H](CC(C)C)C(=O)N4[C@H]3c3cccc(OCCO)c3)cc2)[C@@]12C(=O)Nc1ccc(I)cc12
composite z-score [1]: 2.26
composite z-score [2]: 1.19
composite z-score [3]: 0.844
composite z-score [4]: 0.587
composite z-score [5]: 1.38
composite z-score [6]: 1.63
z-score [7]: -0.736
composite z-score [8]: 1.5
composite z-score [9]: 0.34
z-score [10]: -0.201 (inactive)

C=CC[C@]1(C(=O)O)N=C(c2ccc(OCCCO)cc2)O[C@H]1c1ccccc1CN=[N+]=[N-]
composite z-score [1]: 0.518
composite z-score [2]: -0.583
composite z-score [3]: 0.174
composite z-score [4]: -0.276
composite z-score [5]: 0.349
composite z-score [6]: -0.39
z-score [7]: 0.00796
composite z-score [8]: -0.316
composite z-score [9]: 0.184
z-score [10]: -0.893 (inactive)

O=C1OCCC=C[C@H]2OC34C=CCN(CCN5CCOCC5)C(=O)[C@H]3N(CCO)C(=O)[C@@H]4C12 (stereo not given in full)
composite z-score [1]: 1.07
composite z-score [2]: -0.793
composite z-score [3]: -0.379
composite z-score [4]: 0.236
composite z-score [5]: 1.11
composite z-score [6]: 0.785
z-score [7]: -0.849
composite z-score [8]: 0.648
composite z-score [9]: 0.418
z-score [10]: -0.0527 (inactive)

O=C1O[C@H](c2ccccc2)[C@H](c2ccccc2)N2[C@H]1[C@@H](C(=O)Nc1nc3ccccc3s1)[C@]1(C(=O)Nc3ccc(C#CC4=CCCCC4)cc31)[C@H]2c1ccc(OCCO)cc1
composite z-score [1]: 1.62
composite z-score [2]: 1.18
composite z-score [3]: 0.148
composite z-score [4]: 0.831
composite z-score [5]: 1.12
composite z-score [6]: 0.579
z-score [7]: -2.24
composite z-score [8]: 0.077
composite z-score [9]: 0.916
z-score [10]: -3.28 (inactive)

O=C1OCC=C[C@H]2OC34C=CCN(c5ccc(Cl)cc5)C(=O)[C@H]3N(CCCO)C(=O)[C@@H]4[C@@H]12 (stereo not given in full)
composite z-score [1]: -0.562
composite z-score [2]: -0.799
composite z-score [3]: 0.29
composite z-score [4]: -1.02
composite z-score [5]: -0.706
composite z-score [6]: -0.708
z-score [7]: -0.353
composite z-score [8]: -0.672
composite z-score [9]: -0.748
z-score [10]: -0.429 (inactive)
